Measurements reported in PubChem BioAssay.

Key:
[1] = system: Human papillomavirus type 1a protein E7 (residues 44-93); experiment: HPV1a E7 fragment binders on microarrays, primary screen, biochemical, small-molecule microarray, residues 44-93, 635 nm fluorescence (AID 1108); conditions: small-molecule microarray binding, fluorescence 635 nm; higher = more signal;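 also: E7 fragment applied at 1 µg/mL in TBST for 1 h at 4 C; score combines spot fluorescence with its signal to noise ratio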
[2] = modulators of HCV replicon luciferase signal, primary screen, HCV replication inhibitor project, Huh7 cells, luciferase reporter (AID 1109); conditions: 48 h, higher = more signal;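 also: huh7 hepatoma cells harbouring a luciferase neomycin HCV replicon reporter; luciferase luminescence as measure of HCV replicon replication; test concentration not given here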
[3] = target: Left-right determination factor 2 (Homo sapiens) (UniProt O00292); experiment: LEFTY2 binders on small-molecule microarrays, primary screen, biochemical, small-molecule microarray, 635 nm fluorescence scan (AID 1110); conditions: LEFTY2 binding, higher = more signal
Chain of Left-right determination factor 2 (Homo sapiens) (O00292 whole entry, looked up): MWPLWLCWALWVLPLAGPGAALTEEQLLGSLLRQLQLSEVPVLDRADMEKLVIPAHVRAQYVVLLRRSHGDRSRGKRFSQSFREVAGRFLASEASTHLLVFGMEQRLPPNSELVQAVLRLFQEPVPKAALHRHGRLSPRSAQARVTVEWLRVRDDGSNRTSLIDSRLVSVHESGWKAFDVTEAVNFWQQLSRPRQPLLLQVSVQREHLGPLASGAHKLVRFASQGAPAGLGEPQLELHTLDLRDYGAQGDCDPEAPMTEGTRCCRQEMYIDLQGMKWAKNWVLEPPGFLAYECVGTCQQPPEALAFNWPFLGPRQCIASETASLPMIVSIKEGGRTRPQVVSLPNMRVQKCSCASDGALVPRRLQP

[4] = target: Calmodulin-1 (Homo sapiens) (UniProt P0DP23); experiment: CALM1 binders on microarrays, EGTA buffer, profiling panel, biochemical, small-molecule microarray, Cy5-labelled CALM1 (AID 1111); conditions: Cy5-CALM1 binding fluorescence, higher = more signal;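 also: labelled calmodulin applied in Tris saline Tween buffer holding calcium plus EGTA and DTT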
[5] = target: Calmodulin-1 (Homo sapiens) (UniProt P0DP23); experiment: calcium-bound CALM1 binders on microarrays, profiling panel, artefact control for SMM control-protein annotation, biochemical, small-molecule microarray, Cy5-labelled CALM1, plus calcium (AID 1112); conditions: Cy5-CALM1 binding fluorescence, higher = more signal;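 also: score merges spot fluorescence with signal to noise from triplicate slides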
[6] = small-molecule microarray binders of probe aWnt5a, primary screen, biochemical, biotinylated probe, 635/667 nm fluorescence (AID 1113); conditions: higher = more signal;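 also: score merges 667 nm fluorescence intensity with signal-to-noise per printed feature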
[7] = small-molecule microarray binders of probe aShh, primary screen, biochemical, biotinylated probe, 635/667 nm fluorescence (AID 1114); conditions: higher = more signal;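 also: probe is biotin-labelled aShh protein from a stem cell growth factor screen; measures binding of labelled protein to compounds printed on the slide; score merges feature fluorescence at 667 nm with signal-to-noise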
[8] = small-molecule microarray binders of probe aNog, primary screen, biochemical, biotinylated probe, 635/667 nm fluorescence (AID 1115); conditions: higher = more signal;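 also: probe is biotinylated aNog protein used at 0.15 µg/mL for 1 h at 4 C; z-score combines 667 nm fluorescence of each spot with its signal to noise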
[9] = target: Torsin-1A-interacting protein 1 (Homo sapiens) (UniProt Q5JTV8); experiment: LAP1 binders from COS7 cell lysate, primary screen, small-molecule microarray, 635/667 nm fluorescence (AID 1116); conditions: COS7-hLAP1 lysate binding, 635 nm fluorescence, higher = more signal
Chain of Torsin-1A-interacting protein 1 (Homo sapiens) (Q5JTV8 whole entry, looked up): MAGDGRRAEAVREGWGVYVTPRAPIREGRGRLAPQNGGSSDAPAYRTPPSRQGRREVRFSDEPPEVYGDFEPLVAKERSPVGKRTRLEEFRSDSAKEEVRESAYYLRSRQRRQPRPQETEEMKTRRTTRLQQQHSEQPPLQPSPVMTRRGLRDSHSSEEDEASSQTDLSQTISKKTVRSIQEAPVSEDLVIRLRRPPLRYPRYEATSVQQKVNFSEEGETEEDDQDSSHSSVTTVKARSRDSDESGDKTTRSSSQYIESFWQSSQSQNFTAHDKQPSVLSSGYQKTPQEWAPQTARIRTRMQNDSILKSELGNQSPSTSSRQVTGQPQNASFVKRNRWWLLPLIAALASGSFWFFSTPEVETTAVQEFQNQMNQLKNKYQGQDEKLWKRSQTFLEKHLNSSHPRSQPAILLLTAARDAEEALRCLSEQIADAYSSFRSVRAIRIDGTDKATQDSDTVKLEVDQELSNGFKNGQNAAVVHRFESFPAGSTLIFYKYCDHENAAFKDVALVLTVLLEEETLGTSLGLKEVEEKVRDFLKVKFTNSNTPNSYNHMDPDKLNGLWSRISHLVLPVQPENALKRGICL

[10] = target: Alpha-bungarotoxin (Bungarus multicinctus) (UniProt P60615); experiment: alpha-bungarotoxin binders on microarray, profiling panel, artefact control for SMM control protein annotation, biochemical, small-molecule microarray, Alexa647 label, 635/667 nm fluorescence (AID 1117); conditions: alpha-BTX-A647 binding fluorescence, higher = more signal
Chain of Alpha-bungarotoxin (Bungarus multicinctus) (P60615 whole entry, looked up): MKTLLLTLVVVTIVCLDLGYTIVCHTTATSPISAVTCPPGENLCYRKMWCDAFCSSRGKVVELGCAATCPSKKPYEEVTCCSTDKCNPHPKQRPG

## Cc1ccc(S[C@]2(C(=O)NCC(C)C)CC(=O)N(C(C)C)[C@@H]2c2ccc(CO)cc2I)cc1
[1]
  composite z-score: 0.297
[2]
  z-score: -0.98
[3]
  composite z-score: -1.62
[4]
  composite z-score: -1.21
[5]
  composite z-score: 0.0034
[6]
  composite z-score: -0.112
[7]
  composite z-score: -0.0035
[8]
  composite z-score: -0.131
[9]
  composite z-score: 0.626
[10]
  composite z-score: -0.659

## C[C@]1(C(=O)O)c2ccccc2C(=O)N(Cc2cc(C(F)(F)F)cc(C(F)(F)F)c2)[C@H]1c1ccc(CO)cc1
[1]
  composite z-score: 0.966
[2]
  z-score: 1.07
[3]
  composite z-score: -0.255
[4]
  composite z-score: -0.076
[5]
  composite z-score: -1.16
[6]
  composite z-score: -0.145
[7]
  composite z-score: -0.214
[8]
  composite z-score: 0.081
[9]
  composite z-score: -0.0827
[10]
  composite z-score: 0.764

## CN(C)CCCCCCNC(=O)[C@@H]1C[C@@H]2C(=O)N[C@@H](CCCC[N+](C)(C)C)C(=O)N2[C@@H]1c1cccc(OCCO)c1
[1]
  composite z-score: -0.0272
[2]
  z-score: 3.7
[3]
  composite z-score: -1.28
[4]
  composite z-score: -0.207
[5]
  composite z-score: -0.327
[6]
  composite z-score: -0.0981
[7]
  composite z-score: -0.295
[8]
  composite z-score: -0.444
[9]
  composite z-score: 2.09
[10]
  composite z-score: 0.217

## O=C1OCCC/C=C\[C@H]2OC34C=CCN(Cc5ccccc5)C(=O)[C@H]3N(CCO)C(=O)[C@@H]4C12 (stereo not given in full)
[1]
  composite z-score: -0.574
[2]
  z-score: 0.0684
[3]
  composite z-score: 0.518
[4]
  composite z-score: -0.251
[5]
  composite z-score: 0.774
[6]
  composite z-score: -0.169
[7]
  composite z-score: -0.0709
[8]
  composite z-score: -0.33
[9]
  composite z-score: -0.447
[10]
  composite z-score: -1.06

## COc1ccc(CCNC(=O)[C@@H]2c3ccccc3C(=O)N(Cc3cc(F)cc(C(F)(F)F)c3)[C@H]2c2ccc(CO)cc2)cc1
[1]
  composite z-score: 0.45
[2]
  z-score: -0.989
[3]
  composite z-score: 0.262
[4]
  composite z-score: 1.05
[5]
  composite z-score: 0.197
[6]
  composite z-score: 0.0438
[7]
  composite z-score: -0.314
[8]
  composite z-score: 1.86
[9]
  composite z-score: 1.59
[10]
  composite z-score: 0.715

## COCCOC(=O)N1C(=O)[C@@]2(c3cc(C#CCC(C(=O)OC)C(=O)OC)ccc31)[C@H](C(N)=O)[C@H]1C(=O)O[C@H](c3ccccc3)[C@H](c3ccccc3)N1[C@@H]2c1ccccc1OCCO
[1]
  composite z-score: 1.31
[2]
  z-score: -3.36
[3]
  composite z-score: 0.584
[4]
  composite z-score: 1.44
[5]
  composite z-score: 0.308
[6]
  composite z-score: 0.0297
[7]
  composite z-score: -0.182
[8]
  composite z-score: -0.263
[9]
  composite z-score: 0.146
[10]
  composite z-score: 0.899

## C=C1C(=O)C=C2CN(C(=O)c3ccccc3)[C@@](Cc3ccc(F)cc3)(C(=O)OC)[C@@H]12
[1]
  composite z-score: 1.39
[2]
  z-score: -3.68
[3]
  composite z-score: -0.406
[4]
  composite z-score: 2.19
[5]
  composite z-score: 1.08
[6]
  composite z-score: 0.177
[7]
  composite z-score: -0.0626
[8]
  composite z-score: 1.99
[9]
  composite z-score: 0.952
[10]
  composite z-score: 1.85

## CCCC=C(CCC)[C@@H](NC(=O)c1ccc(C(=O)OC)cc1)c1ccc(C(=O)OC)cc1
[1]
  composite z-score: 0.981
[2]
  z-score: -0.682
[3]
  composite z-score: -0.634
[4]
  composite z-score: 1.48
[5]
  composite z-score: 1.06
[6]
  composite z-score: 0.313
[7]
  composite z-score: 1.45
[8]
  composite z-score: -0.316
[9]
  composite z-score: 0.253
[10]
  composite z-score: -0.037

## CCCCN1CC=CC23O[C@@H]4/C=C\CCCOC(=O)C4[C@H]2C(=O)N(CCCCCCO)[C@@H]3C1=O (stereo not given in full)
[1]
  composite z-score: 0.528
[2]
  z-score: 0.284
[3]
  composite z-score: -1.53
[4]
  composite z-score: -1.12
[5]
  composite z-score: -0.439
[6]
  composite z-score: -0.152
[7]
  composite z-score: 0.0639
[8]
  composite z-score: -0.346
[9]
  composite z-score: 3.21
[10]
  composite z-score: -1.09

## CCOC(=O)C=C1C[C@@H](c2cccc([N+](=O)[O-])c2)O[C@@H](c2cccc([N+](=O)[O-])c2)O1
[1]
  composite z-score: 0.478
[2]
  z-score: -1.96
[3]
  composite z-score: 0.584
[4]
  composite z-score: 1.68
[5]
  composite z-score: 0.966
[6]
  composite z-score: 0.0289
[7]
  composite z-score: 0.317
[8]
  composite z-score: 1.64
[9]
  composite z-score: 0.785
[10]
  composite z-score: 1.05

## COCCOC(=O)N1C(=O)[C@@]2(c3cc(C#CCNC(N)=O)ccc31)[C@H](c1ccccc1OCCO)N1[C@H](c3ccccc3)[C@H](c3ccccc3)OC(=O)[C@H]1[C@@H]2C(=O)N1CCCCCCC1
[1]
  composite z-score: 0.6
[2]
  z-score: -1.84
[3]
  composite z-score: 0.621
[4]
  composite z-score: 1.47
[5]
  composite z-score: 0.716
[6]
  composite z-score: 0.14
[7]
  composite z-score: 0.31
[8]
  composite z-score: -0.499
[9]
  composite z-score: 1.02
[10]
  composite z-score: 1.68

## CCc1cccc(NC(=O)O[C@H]2[C@H](OC(=O)Nc3ccccc3-c3ccccc3)[C@H](OC(=O)Nc3ccccc3-c3ccccc3)[C@@H](OC)O[C@@H]2CO)c1
[1]
  composite z-score: 1.42
[2]
  z-score: -1.95
[3]
  composite z-score: 0.588
[4]
  composite z-score: 1.44
[5]
  composite z-score: -0.301
[6]
  composite z-score: 0.179
[7]
  composite z-score: 0.0796
[8]
  composite z-score: -0.318
[9]
  composite z-score: 1.81
[10]
  composite z-score: 1.29

## C=C[C@H](OC)[C@@H](O)c1ccc(OC)c(O)c1
[1]
  composite z-score: -1.25
[2]
  z-score: 0.622
[3]
  composite z-score: -1.77
[4]
  composite z-score: -1.06
[5]
  composite z-score: -0.597
[6]
  composite z-score: -0.0981
[7]
  composite z-score: -0.0035
[8]
  composite z-score: -0.326
[9]
  composite z-score: -0.435
[10]
  composite z-score: -0.646

## CC(C)c1ccc(NN2C(C(O)c3ccccc3)C=CC3C(=O)N(c4ccccc4)C(=O)C32)cc1 (stereo not given)
[1]
  composite z-score: 1.33
[2]
  z-score: 0.618
[3]
  composite z-score: -0.636
[4]
  composite z-score: 0.793
[5]
  composite z-score: 0.7
[6]
  composite z-score: 0.235
[7]
  composite z-score: 0.171
[8]
  composite z-score: 0.0811
[9]
  composite z-score: 0.588
[10]
  composite z-score: 1.67

## COC(=O)[C@@]1(Cc2ccc(F)cc2)[C@H]2c3cc(C(=O)N4CCCC4)n(C[C@H](O)CO)c3C[C@H]2CN1C(=O)c1ccccc1
[1]
  composite z-score: 0.0716
[2]
  z-score: -0.948
[3]
  composite z-score: -0.358
[4]
  composite z-score: 2.69
[5]
  composite z-score: 1.27
[6]
  composite z-score: 0.429
[7]
  composite z-score: 1.41
[8]
  composite z-score: 2.28
[9]
  composite z-score: 2.35
[10]
  composite z-score: 0.185

## COc1ccc([Si](C)(C)[C@@H]2[C@@H](CC(=O)N3Cc4ccccc4C[C@H]3CO)O[C@]3(C(=O)N(Cc4ccc(I)cc4)c4ccccc43)[C@H]2C)cc1
[1]
  composite z-score: 1.3
[2]
  z-score: -3.76
[3]
  composite z-score: 0.878
[4]
  composite z-score: 0.186
[5]
  composite z-score: 0.426
[6]
  composite z-score: -0.0472
[7]
  composite z-score: -0.304
[8]
  composite z-score: -0.503
[9]
  composite z-score: 0.224
[10]
  composite z-score: 0.308

## Cc1ccc(S[C@]2(C(=O)NCc3ccccc3)CC(=O)N(Cc3ccccc3C(F)(F)F)[C@@H]2c2ccc(CO)cc2I)cc1
[1]
  composite z-score: -0.565
[2]
  z-score: -1.64
[3]
  composite z-score: -0.916
[4]
  composite z-score: -0.348
[5]
  composite z-score: 0.549
[6]
  composite z-score: -0.124
[7]
  composite z-score: -0.334
[8]
  composite z-score: 0.389
[9]
  composite z-score: 0.662
[10]
  composite z-score: -0.593

## CC(C)N1C(=O)[C@@]2(Cc3ccccc31)c1ccccc1C(=O)N(Cc1ccccc1)[C@H]2c1ccc(CO)cc1
[1]
  composite z-score: 0.256
[2]
  z-score: -0.656
[3]
  composite z-score: 0.159
[4]
  composite z-score: -0.439
[5]
  composite z-score: -0.445
[6]
  composite z-score: -0.124
[7]
  composite z-score: -0.64
[8]
  composite z-score: -0.218
[9]
  composite z-score: 0.0896
[10]
  composite z-score: 0.648

## COCCOC(=O)N1C(=O)[C@@]2(c3cc(C#CCCO)ccc31)[C@H](C(=O)N1CCN(c3ncccn3)CC1)[C@H]1C(=O)O[C@H](c3ccccc3)[C@H](c3ccccc3)N1[C@@H]2c1ccc(OCCO)cc1
[1]
  composite z-score: 1.46
[2]
  z-score: -1.21
[3]
  composite z-score: 0.6
[4]
  composite z-score: 1.26
[5]
  composite z-score: 0.0318
[6]
  composite z-score: 0.0633
[7]
  composite z-score: 0.0469
[8]
  composite z-score: 0.234
[9]
  composite z-score: 0.867
[10]
  composite z-score: 1.95
